According to PubChem BioAssay (NCI):
The panel holds about 83,000 compounds, 20% with a hit somewhere; the sample as a whole holds those more often.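 Compound tested at a single concentration for 48 hours in 96-well plates; a percent growth value below 10 was scored as active.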 Activity calls are given as the source filed them.

Legend:
Assay in all cases: NCI-60 one-dose screen, 48 h (100 = growth as untreated, 0 = no growth, -100 = all killed)
Conditions in all cases: 10 µM unless noted
[1] = tested on: NCI-H23 lung
[2] = tested on: NCI-H226 lung
[3] = tested on: NCI-H322M lung
[4] = tested on: HOP-62 NSCLC
[5] = tested on: NCI-H460 lung
[6] = tested on: HOP-92 NSCLC
[7] = tested on: NCI-H522 lung
[8] = tested on: A549/ATCC NSCLC
[9] = tested on: 786-0 renal
[10] = tested on: COLO 205 colon

Measured: growth

COc1ccc(/C=C2\N=C(c3cccnc3)N(c3ccccc3)NC2=O)cc1
inactive: [1] 95.8% | [2] 86.8% | [3] 94.3% | [4] 109% | [5] 96.4% | [6] 22.9% | [7] 98.2% | [8] 95.7% | [9] 100% | [10] 113%

COc1cccc(CC(C)=C(c2ccc(OCCCN(C)C)cc2)c2ccc(OCCCN(C)C)cc2)c1
active: [1] -66.9% | [2] -18.9% | [3] -95% | [4] -81% | [5] -90.2% | [6] -53% | [7] -77.3% | [8] -81.5% | [9] -85.6% | [10] -74.1%

COC(=O)CNS(=O)(=O)c1ccc2c(c1)Cc1cc(S(=O)(=O)NCC(=O)OC)ccc1-2
inactive: [1] 107% | [2] 89.9% | [3] 106% | [4] 97.8% | [5] 105% | [6] 99.6% | [7] 95.7% | [8] 99.7% | [9] 105% | [10] 107%

C#CC[C@@H]1C[C@]2(C)[C@H]3CC=C4[C@H]5[C@@H](C)[C@H](C)CC[C@]5(C(=O)NCCCN5CCN(CCCN)CC5)CC[C@@]4(C)[C@]3(C)CC[C@H]2C(C)(C)[C@H]1OC(C)=O
inactive: [1] 19.8% | [2] 86.5% | [4] 58.9%
active: [3] -48.2% | [5] -60.7% | [6] -20.5% | [7] -55.4% | [8] -23.5% | [9] -97% | [10] -69.9%

O=[N+]([O-])c1ccccc1CN1CCCCC1
inactive: [1] 92.8% | [2] 112% | [3] 106% | [4] 107% | [5] 116% | [6] 89.7% | [7] 110% | [8] 106% | [9] 111% | [10] 111%

O=c1c2sc3ccccc3c2nnn1-c1ccc(F)c(Cl)c1
inactive: [1] 73% | [2] 34.3% | [3] 49.4% | [5] 10.4% | [7] 64.5% | [8] 30.3% | [9] 31.9% | [10] 41.9%
active: [4] -15% | [6] -1.07%

Cc1ccc(S(=O)(=O)NC(CCC(=O)Nc2ccc(Cl)cc2)C(=O)Nc2ccc(Cl)cc2)cc1 (stereo not given)
active: [5] 7.89% | [6] -20.4% | [7] -29.7%
inactive: [1] 38.8% | [2] 57.9% | [3] 40% | [4] 14.5% | [8] 27.6% | [9] 16.9% | [10] 52.7%

CC(C)[C@H](CN)NC[C@H](C)NS(=O)(=O)c1ccc(C(C)(C)C)cc1
inactive: [1] 97% | [2] 74.2% | [3] 101% | [4] 94.6% | [5] 100% | [6] 71.9% | [7] 96.2% | [8] 98.7% | [9] 90.3% | [10] 105%

COc1cccc(/C=N/N=C(N)N)c1
inactive: [1] 103% | [2] 98.3% | [3] 114% | [4] 104% | [5] 111% | [6] 91.1% | [7] 97.4% | [8] 102% | [9] 117% | [10] 109%

COc1cc2c(cc1OC)C(=O)C(Br)CC2 (stereo not given)
active: [7] -17.3%
inactive: [1] 45.8% | [2] 90.8% | [3] 102% | [4] 51% | [5] 75% | [6] 20.2% | [8] 80.1% | [9] 63.8% | [10] 24.6%

COc1ccc2[nH]c(C(=O)OCc3ccc4c(Br)cc(Br)c(O)c4n3)cc2c1
active: [1] -62.4% | [2] -64.7% | [4] 7.47% | [5] -75.1% | [6] -59.8% | [7] -68% | [8] -10.2% | [9] -81.8% | [10] -80.2%
inactive: [3] 43.1%

C1=C\CCCCN2CC[C@H]3[C@H](CCCC/C=C\CCCN4C[C@@H](CCCCC/1)C[C@@H]3C4)C2
inactive: [1] 79.5% | [2] 110% | [3] 108% | [4] 76.3% | [5] 51.8% | [6] 17.6% | [7] 47.8% | [8] 48.9% | [9] 73.2%
active: [10] -64.3%

CN(CCO)c1ccc(N2Cc3ccccc3OC3=C2C(=O)c2c(O)ccc(O)c2C3=O)cn1
active: [1] -66.5% | [2] 0.236% | [3] -0.583% | [4] -46.3% | [5] -51.2% | [6] -71.9% | [7] -49.8% | [8] -18.9% | [9] -91.2% | [10] -81.8%

Cc1cc(C)c2c(n1)sc1c(Nc3ccc(O)cc3)ncnc12
inactive: [2] 32.4% | [3] 46.2% | [4] 18.5% | [5] 10.1% | [6] 35.5% | [7] 32.4% | [8] 26.7% | [9] 12.6% | [10] 33%
active: [1] 9.96%

CCOC(=O)c1ccc(N(CCC(=O)O)C(C)=O)cc1
inactive: [1] 111% | [2] 102% | [3] 92.1% | [4] 108% | [5] 111% | [6] 96.2% | [7] 95% | [8] 104% | [9] 104% | [10] 119%

COc1cc(NC(C)CCCN)c2ncccc2c1Sc1ccc(Cl)cc1 (stereo not given)
active: [10] -77.4%
inactive: [1] 86% | [2] 76.1% | [3] 77% | [4] 67.7% | [5] 10.1% | [6] 15.2% | [7] 75.4% | [8] 59.1% | [9] 63.7%

O=C(C(Br)C(Br)c1ccccc1)C(Br)C(Br)c1ccccc1 (stereo not given)
active: [1] 8.99% | [2] -36.5% | [4] 3.69% | [6] -60.7% | [7] -90.6% | [9] -62.7% | [10] -47.8%
inactive: [3] 84.2% | [5] 64% | [8] 29.4%

CC1=C(C(=O)Nc2ccc(F)cc2)C(c2ccc(Cl)cc2)C2=C(CC(C)(C)CC2=O)N1 (stereo not given)
inactive: [1] 86% | [2] 84.1% | [3] 102% | [4] 97.2% | [5] 96.4% | [6] 62% | [7] 82.4% | [8] 78.3% | [9] 88.3% | [10] 97%

COc1ccc2nc(C)cc(Nc3ccccc3O)c2c1
inactive: [1] 100% | [3] 59.9% | [5] 20.6% | [7] 47.3% | [10] 89.9%
active: [2] 0.475% | [4] -61.9% | [6] -23.7% | [8] 3.25% | [9] -67%

COc1cc2nccc(Oc3ccc(NC(=O)C4(C(=O)Nc5ccc(F)cc5)CC4)cc3)c2cc1O
inactive: [1] 57.4% | [2] 67.1% | [3] 87.7% | [4] 57.6% | [5] 48.1% | [6] 33.4% | [7] 68% | [8] 56.4% | [9] 96.2% | [10] 91%

Nc1n[nH]c2ccc([C@@H]3Nc4c(F)cc5[nH]ncc5c4[C@H]4C5CCC(C5)[C@@H]34)cc12 (stereo not given in full)
active: [5] 4.8% | [7] 6.67% | [10] -0.831%
inactive: [1] 37.8% | [2] 18.4% | [3] 33.8% | [4] 37.8% | [6] 30.5% | [8] 17.1% | [9] 40.4%

COc1cc(C2CC(c3cccc(Nc4ccnc5cc(Cl)ccc45)c3)=NN2c2ccccc2)cc(OC)c1OC (stereo not given)
inactive: [1] 79.5% | [2] 82.1% | [3] 87% | [4] 82.3% | [5] 71.1% | [6] 33.3% | [7] 53.8% | [8] 76.2% | [9] 88% | [10] 92.2%

Cc1ccc(/C=C/C(=N/N=C(N)N)c2ccccc2)cc1
inactive: [1] 31.3% | [2] 59.5% | [3] 41.1% | [4] 25.8% | [6] 13.9% | [8] 18.7% | [9] 32.8%
active: [5] 8.15% | [7] 9.07% | [10] -16.4%

C=CCn1c(SCC(=O)Nc2ccc(C(=O)/C=C/c3ccccc3)cc2)nnc1-c1ccc(OC)c(OC)c1
inactive: [1] 80.7% | [2] 85.9% | [3] 85.9% | [4] 99.1% | [5] 88.2% | [6] 82.7% | [7] 68.3% | [8] 61% | [9] 75.6% | [10] 91.2%

C/C(=C\C(=N\N=C(N)N)c1ccc(Cl)cc1)c1ccc(Cl)cc1
active: [1] -71.5% | [2] -69.6% | [3] -36% | [4] -86.3% | [5] -66.8% | [6] -77% | [7] -88.4% | [8] -81.3% | [9] -70.3% | [10] -90.2%

CC(=O)OC1Oc2cc(C)c(C)cc2-c2oc(=O)c(-c3ccc(F)cc3)cc21 (stereo not given)
inactive: [1] 65.2% | [2] 102% | [3] 113% | [4] 77.8% | [5] 38% | [6] 80% | [7] 14.7% | [8] 52.5% | [9] 56.3% | [10] 79.2%

COc1ccc(/C=C(/C(=O)N2CCN(c3ccccc3)CC2)c2cc(OC)c(OC)c(OC)c2)cc1O
inactive: [1] 31.5% | [2] 28.9% | [3] 42% | [4] 20.6% | [6] 94% | [8] 17.4% | [9] 25.5% | [10] 35.7%
active: [5] 5.38% | [7] -9.76%
